Sampled rows, rich in hits. Any-hit rate of the full collection: about 11%.
G9a inh: blocks human histone lysine methyltransferase G9a; Q96KQ7; G9a H3K9 monomethylation, AlphaScreen, 2 h; Potency, µM (highest dose often 102 µM), for the others: at the highest dose activity, negative = inhibition, hits mostly inhibitors; 350,000 tested, 8.8% active; AID 504332; also: % is scaled to controls: 0 for no effect and ±100 for the full control effect; nearly all actives have a fitted effect of over 75% in size
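Compounds were preincubated with 20 nM G9a for 15 min, after which biotinylated H3K9 peptide (500 nM) and SAM (20 uM) started a 2 h room-temperature reaction. Monomethylated product was quantified by antibody-based AlphaScreen chemiluminescence.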
L3MBTL1 block: inhibitors of human L3MBTL1. AlphaScreen L3MBTL1–H3K9me1 peptide binding. Potency, µM (doses to about 57.1 µM), for inactives: at the highest dose activity, negative = inhibition, usual class: inhibitors. 230,000 tested, 0.66% active; also: % is scaled to controls: 0 for no effect and ±100 for the full control effect; nearly all actives have a fitted effect of over 60% in size
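L3MBTL1 50 nM + b-AHA-H3(1-15)K9me1 75 nM, 30 min RT; compound added, 30 min RT; streptavidin donor/Ni-chelate acceptor beads 10 ug/mL each final, 30 min RT dark; AlphaScreen read.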
BAZ2B inh: inhibitors of human BAZ2B bromodomain; 360,000 tested, 4.4% active; AlphaScreen BAZ2B-H3K14Ac peptide displacement; Potency, µM (titrated, usually from 114 µM), inactives show at the top dose activity change, negative = inhibition, actives largely listed as inhibitors; AID 504333; Q9UIF8; also: % is scaled to controls: 0 for no effect and ±100 for the full control effect; nearly all actives have a fitted effect of over 60% in size
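Complex of BAZ2B and biotin-H3K14Ac (50 nM apiece) forms over 30 min at RT, then faces library compounds up to 110 uM for another 30 min; AlphaScreen beads added, 20 min dark incubation, luminescence read.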
HP1b binding inh: blocks HP1-beta chromodomain binding to methylated histone tails; P83916; AlphaScreen HP1-beta / biotin-H3K9me3 peptide binding; Potency, µM (highest dose often 114 µM), for inactives: at the top dose activity change, negative = inhibition, usual class: inhibitors; 390,000 tested, 0.56% active; also: nearly all actives have a fitted effect of over 70% in size
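Compound inhibition of the preformed complex between 50 nM HP1-beta and 50 nM biotinylated H3K9me3 peptide was read by AlphaScreen. Buffer was PBS pH 7.4 with 0.01% Tween-20. Incubations ran 30 min at room temperature, with 10 ug/mL donor/acceptor beads.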
JMJD2A Tudor inh: inhibitors of human JMJD2A Tudor domain; O75164; 390,000 tested, 4.4% active; AlphaScreen JMJD2A-Tudor / H3K4me3 peptide binding; Potency, µM (highest dose often 114 µM), without a hit: top-dose activity change, negative = inhibition, usual class: inhibitors; also: % is scaled to controls: 0 for no effect and ±100 for the full control effect; nearly all actives have a fitted effect of over 50% in size
Target sequence (O75164 whole entry, looked up, the tested form may be a part): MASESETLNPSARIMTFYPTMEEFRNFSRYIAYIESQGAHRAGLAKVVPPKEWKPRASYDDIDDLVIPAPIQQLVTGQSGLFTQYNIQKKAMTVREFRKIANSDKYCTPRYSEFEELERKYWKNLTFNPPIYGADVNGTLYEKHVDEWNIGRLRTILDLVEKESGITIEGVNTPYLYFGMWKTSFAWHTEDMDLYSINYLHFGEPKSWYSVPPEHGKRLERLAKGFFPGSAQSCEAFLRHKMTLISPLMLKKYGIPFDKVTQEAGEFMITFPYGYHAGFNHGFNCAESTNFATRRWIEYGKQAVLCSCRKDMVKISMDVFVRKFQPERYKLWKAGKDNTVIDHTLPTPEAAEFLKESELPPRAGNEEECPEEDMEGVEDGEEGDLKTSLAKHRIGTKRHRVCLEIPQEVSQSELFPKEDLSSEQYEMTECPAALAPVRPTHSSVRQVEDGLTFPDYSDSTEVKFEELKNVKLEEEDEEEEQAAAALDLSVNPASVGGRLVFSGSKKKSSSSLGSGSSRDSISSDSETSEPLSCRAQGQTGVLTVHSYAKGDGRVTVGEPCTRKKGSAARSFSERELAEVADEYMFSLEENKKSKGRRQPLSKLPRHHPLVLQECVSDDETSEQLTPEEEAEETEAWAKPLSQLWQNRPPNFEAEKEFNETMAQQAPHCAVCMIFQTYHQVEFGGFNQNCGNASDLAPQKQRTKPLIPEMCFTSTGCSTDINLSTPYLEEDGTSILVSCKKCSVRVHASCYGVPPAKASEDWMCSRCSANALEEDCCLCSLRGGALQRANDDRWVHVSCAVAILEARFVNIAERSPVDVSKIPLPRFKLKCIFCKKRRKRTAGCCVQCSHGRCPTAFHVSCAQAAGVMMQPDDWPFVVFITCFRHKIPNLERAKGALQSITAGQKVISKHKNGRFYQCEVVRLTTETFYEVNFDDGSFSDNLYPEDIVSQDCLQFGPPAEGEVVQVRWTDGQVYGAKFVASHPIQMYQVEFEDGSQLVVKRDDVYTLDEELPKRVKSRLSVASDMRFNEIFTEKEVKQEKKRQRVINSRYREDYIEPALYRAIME
The depositor's hits bear a star; ? = inconclusive; / = no result shown; ! = repeats disagree; [ ] = dose if it differs, or a comment. Calls follow the shape of the dose curve; as a rule, active = well fitted inhibition curve with a large enough effect; inconclusive = small, poorly fitted or top-dose-only effect; inactive = no such curve, though single readings can be large or run the other way. Potency is read from the fitted curve at half-maximal effect.

SMILES	G9a inh	L3MBTL1 block	BAZ2B inh	HP1b binding inh	JMJD2A Tudor inh
CCCCC/C=C\C/C=C\C/C=C\C/C=C\CCCC(N)=O	44.9%[59 µM]	/	/	/	/
Cc1cc(Oc2cc(NN3CCCCC3)c([N+](=O)[O-])cc2[N+](=O)[O-])ccc1[N+](=O)[O-]	7.08µM*	?	50.1µM*	-20.2%	17.8µM*
CCCCOc1ccc(CC2C(=O)N(C)C(=O)N(C)C2=O)cc1	-44.4%[59 µM]	?	6.3%	35.4%	-18.0%
CCc1n[nH]c(=S)n1/N=C/c1c(C)nn(-c2ccccc2)c1Cl	1.78µM*	/	-4.4%	35.3%	?
COc1cc(O)c(C(=O)O)c(-c2cc(O)c(O)cc2C)c1	0.355µM*	/	56.2µM*	?	12.6µM*
CN1C(=O)/C(=C/c2ccc(N3CCCCCC3)o2)C(=O)NC1=S	?	-8.2%	?	-13.0%	-27.0%
COC(=O)C1=C(c2cc3ccccc3o2)C[C@@H]2CC[C@H]1N2C(=O)NCCNC(C)=O	/	/	/	28.6%	-3.6%
CCN(Cc1ccc(Cl)nc1)/C(=C/[N+](=O)[O-])NC	-20.0%[12.7 µM]	/	/	/	/
Cc1oc(-c2ccccc2)nc1CN1C(=O)CN=C(c2ccccc2)c2ccccc21	?	-6.1%	?	-0.7%	?
COc1ccc(NC(=O)CCS(=O)(=O)c2ccc3c(c2)oc(=O)n3C)cc1OC	28.6%	/	-5.8%	32.1%	-7.2%
CN(C)c1cccc2c(C#N)ccc(N(C)C)c12	44.7µM*	-18.1%	-18.8%	?	?
CCOc1cc2c(cc1OCC)-n1cccc1C(c1ccc(OC)c(OC)c1)NC2 (stereo unspecified)	-47.4%	/	?	1.7%	?
COc1cccc(C(=O)C2CCCN(Cc3ccccn3)C2)c1 (stereo unspecified)	/	-11.3%	-10.2%	6.7%	-19.2%
CCOc1ccc2nc(NC(=O)c3cccn(Cc4ccccc4)c3=O)sc2c1	-1.9%[59 µM]	/	0.6%	3.9%	-10.7%
O=C(CCCCCn1c(=S)[nH]c2ccccc2c1=O)N1CCC2(CC1)OCCO2	50.1µM*	-0.3%	-7.2%	40.5%	-22.5%
NC(=O)[C@@H]1CCCN1C(=O)[C@H](Cc1ccccc1)NC(=O)[C@@H]1CCCN1C(=O)[C@@H](N)Cc1ccc(O)cc1	27.1%[59 µM]	/	/	/	/
O=C(Nc1ccccc1F)Oc1cccc(OC(=O)Nc2ccccc2F)c1	1.1%	0.0%	-9.8%	43.0%	-0.7%
C[C@]12CC[C@@H]3c4ccc(O)c(O)c4CC[C@H]3[C@@H]1CC[C@@H]2O	?	/	56.2µM*	15.8µM*	8.91µM*
CC(C)C(OC(=O)c1ccco1)C(=O)NCc1ccco1 (stereo unspecified)	0.4%[59 µM]	/	-4.8%	?	79.4µM*
CN(C)c1ccc(C=C2C(=O)NC(=S)NC2=O)cc1	/	/	/	-2.6%	50.1µM*
O=C(Cc1ccccc1)N1CCN(CC2CC3C=CC2C3)CC1 (stereo unspecified)	?	3.8%	31.6µM*	50.1µM*	4.47µM*
CCN(CC)c1ccc(C=C2C(=O)NC(=S)NC2=O)cc1	7.94µM*	-12.1%	50.1µM*	?	44.7µM*
Cc1ccc(/C=C2\C(=O)NC(=O)N(CCc3ccc(F)cc3)C2=O)o1	3.16µM*	?	-8.1%	26.7%	-24.2%
Cc1ccccc1OCC(=O)N1CCN(CCc2ccccn2)CC1	-3.0%[59 µM]	/	-2.9%	17.0%	-18.5%
COc1ccc(Cc2c(O)[nH]c(=S)[nH]c2=O)cc1	7.94µM*	11.1%	1.5%	-7.6%	?
SMILES	G9a inh	L3MBTL1 block	BAZ2B inh	HP1b binding inh	JMJD2A Tudor inh
CCCCN1C(=O)NC(=O)/C(=C/c2cnc(SC)nc2)C1=O	10µM*	-1.4%	-34.2%	-21.8%	?
CC(C)(COC(=O)C(c1ccccc1)c1ccccc1)CN1CCOCC1	/	/	/	81.9%	106.3%
COc1ccc(CCNCc2ccccc2)cc1	5.1%[2.33 µM]	/	25.1µM*	?	7.08µM*
O=C(CCN1CCOCC1)Nc1ccc(Br)cc1C(=O)c1ccccc1	35.5µM*	-5.0%	-31.1%	32.8%	-25.6%
COC(=O)C1=C(c2cc3ccccc3o2)C[C@@H]2CC[C@H]1N2C(=O)NC(C)C	/	/	/	52.2%	39.8µM*
Cn1c(O)c(N=Nc2ccc(S(=O)(=O)N3CCOCC3)cc2)c(=O)n(C)c1=O	?	-6.4%	-22.5%	-1.6%	-27.7%
COc1ccc(C2CC(c3c(O)n(CCc4ccccc4)c(=O)[nH]c3=O)=NN2)cc1OC (stereo unspecified)	56.2µM*	-15.0%	22.4µM*	38.0%	-29.2%
O=C(Cn1c(=O)n(Cc2ccccc2)c(=O)c2sc3ccccc3c21)NCc1ccccc1Cl	10.0%[59 µM]	/	-32.5%	62.6%	-5.3%
O=C1NC(=O)N(Cc2ccc(F)cc2)C(=O)/C1=C/c1cccs1	3.98µM*	/	79.4µM*	26.7%	-29.3%
COc1cc(C(=O)OC2C[C@H]3CC[C@@H](C2)N3)ccc1O (stereo partly specified)	39.8µM*	/	-19.1%	19.4%	-17.1%
C[C@]12CC[C@H](O)C[C@H]1CCC1C2CC[C@]2(C)[C@@H](c3ccc(=O)oc3)C[C@H]3O[C@]132 (stereo partly specified)	-33.7%[12.7 µM]	/	/	/	/
O=C(N/N=C\C1C(=O)NC(=S)N(c2ccccc2)C1=O)c1ccc(O)cc1 (stereo unspecified)	8.91µM*	/	25.1µM*	22.4%	79.4µM*
COc1cc([C@@H]2c3cc4c(cc3[C@@H](O)C3COC(=O)C32)OCO4)cc(OC)c1O (stereo partly specified)	/	/	/	29.0%	-12.1%
O=C1CC(c2ccccc2Br)c2c(c3ccccc3oc2=O)O1 (stereo unspecified)	7.9%[59 µM]	/	-6.0%	43.5%	-2.4%
Cn1nc(-c2ccccc2)nc2c(=O)n(C)c(=O)nc1-2	/	/	/	10.5%[57 µM]	-6.2%[57.1 µM]
CC(C)(C)OC(=O)c1ncn2c1[C@@H]1CCCN1C(=O)c1c(Br)cccc1-2	11.1%[12.7 µM]	/	/	/	/
CSc1ncc(/C=C2/C(=O)NC(=O)N(C)C2=O)cn1	/	-0.8%	-28.1%	-18.6%	-9.0%
Cc1nnc(NC(=O)c2cccn(Cc3ccccc3F)c2=O)s1	?	/	0.1%	24.7%[57 µM]	-8.1%
COCCN1C(=O)NC(=O)/C(=C\c2ccc(Br)cc2)C1=O	44.7µM*	16.1%	-5.3%	10.5%	?
O=C(Nc1nc2c(s1)CCCC2)C1CCCN1C(=O)c1cccs1 (stereo unspecified)	?	0.5%	-31.3%	18.4%	-18.0%
O=C1NC(=O)N(Cc2ccccc2)C(=O)/C1=C/c1cnc(-c2ccccc2)nc1	10µM*	/	-33.8%	-6.3%	79.4µM*
Cc1ccc(C)c(S(=O)(=O)c2nnn3c2nc(N2CCN(C)CC2)c2sccc23)c1	5.1%[59 µM]	/	?	41.2%	-29.3%
Cc1ccc(S(=O)(=O)N(C)CCCC(=O)N2CCN(c3ccccn3)CC2)cc1	?	4.8%	-29.9%	31.6%	-24.3%
CC(C)(c1ccc(OCC2CO2)cc1)c1ccc(OCC2CO2)cc1 (stereo unspecified)	139.1%[59 µM]	/	/	/	/
CCCCN1C(=O)/C(=C/c2ccc(N3CCCCCC3)cc2)C(=O)NC1=S	17.8µM*	?	?	/	/
Cc1ccc(CN(Cc2ccccc2)C(=S)NCC(=O)N2CCC3(CC2)OCCO3)o1	50.1µM*	-15.4%	?	-13.1%	-35.3%

Screening data: PubChem BioAssay, National Center for Advancing Translational Sciences (NCATS)
